This experiment in a line: HepG2 viability loss, ATP readout – cell-based, plate reader, dry powder, set 8, cytotoxicity control, dose response (AID 743331).

Activity calls are given as the source filed them.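 How the source made its calls: active means falling cell viability signal whose fitted half-effect concentration is at most twice the highest valid tested dose; inconclusive means flat curve with 30 to 70 percent loss, or poor fit; inactive means the rest.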

Regarding `CN(C)CCCN(Cc1cc2ccccc2[nH]c1=O)C(=O)NCc1ccccc1`, the outcome was inactive.
Consider `COc1cccc2sc(NC(=O)c3cc(S(=O)(=O)N(C)C)ccc3N3CCCC3)nc12`, for which the outcome was inactive.
With `Cc1cnc(NC(=O)c2cc(S(=O)(=O)N3CCCCC3)ccc2N2CCCC2)s1`, the call was inactive.
As for `CN(C)S(=O)(=O)c1ccc(N2CCCC2)c(C(=O)Nc2nccs2)c1`, the compound was classed as inactive.
For `Cc1cnc(NC(=O)c2cc(S(=O)(=O)N(C)C)ccc2N2CCC2)s1` the value was “inactive”; for `COc1ccc2sc(NC(=O)c3cc(S(=O)(=O)N(C)C)ccc3N3CCCC3)nc2c1`, “inactive”.
For `CN(C)S(=O)(=O)c1ccc(N2CCCC2)c(C(=O)Nc2nc3ccccc3s2)c1` the value was “inactive”.
`CN(C)CCCN(Cc1cc2ccccc2[nH]c1=O)C(=O)Nc1ccccc1`: the outcome was inactive.
For the compound `Cc1cnc(NC(=O)c2cc(S(=O)(=O)N(C)C)ccc2N2CCCC2)s1`, the compound was classed as inactive.
`CN(C)S(=O)(=O)c1ccc(N2CCCC2)c(C(=O)Nc2cccc(F)c2)c1`: the compound was classed as inactive.
For `Cc1cnc(NC(=O)c2cc(S(=O)(=O)N3CCCC3)ccc2N2CCCC2)s1`, the compound was called inactive.
For the compound `Cc1cnc(NC(=O)c2cc(S(=O)(=O)N(C)C)ccc2C2CCCC2)s1`, the compound was classed as inactive.
On to `CCN(CC)c1ccc(S(=O)(=O)N(C)C)cc1C(=O)Nc1ncc(C)s1`, for which the result was inactive.
As for `Cc1cnc(NC(=O)c2cc(S(=O)(=O)N(C)C)ccc2N(C)C)s1`, the outcome was inactive.
In the case of `COc1ccc2nc(NC(=O)c3cc(S(=O)(=O)N(C)C)ccc3N3CCCC3)sc2c1`, the compound was called inactive.
Take `Cc1csc(NC(=O)c2cc(S(=O)(=O)N(C)C)ccc2N2CCCC2)n1`: the call was inactive.
For `CN(C)S(=O)(=O)c1ccc(N2CCCC2)c(C(=O)Nc2ccccc2)c1` the value was “inactive”; for `Cc1cnc(NC(=O)c2cc(S(=O)(=O)N3CCOCC3)ccc2N2CCCC2)s1`, “inactive”; for `Cc1ccc(NC(=O)c2cc(S(=O)(=O)N(C)C)ccc2N2CCCC2)cc1`, “inactive”.

These data come from PubChem BioAssay AID743331 (Broad Institute, 2014).
